Experimental data as given in PubChem BioAssay (NCI).
The panel holds about 79,000 compounds, 15% with a hit somewhere; the sample as a whole holds those more often. Calls of active or inactive are those of the source. Rule as the data show it: active = growth inhibition above about 70%; inactive = the rest.

Key:
[1] = NCI Yeast Anticancer Drug Screen. Data for the rad50 strain (AID 155);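 also: 0% = growth of vehicle-only cultures of the same strain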; conditions: S. cerevisiae rad50 strain growth inhibition; at 50.0 µM; stronger effect = higher value
Outline: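 Inhibition values express reduced yeast growth in compound-treated cultures relative to vehicle-treated controls.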

[2] = NCI Yeast Anticancer Drug Screen. Data for the mec2-1 strain (AID 157); conditions: S. cerevisiae mec2-1 strain, at 50.0 µM, stronger effect = higher value
Outline: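 Growth inhibition is read against vehicle-treated controls after compound exposure of the mec2-1 yeast strain, which is defective in DNA damage repair or cell cycle control.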

[3] = NCI Yeast Anticancer Drug Screen. Data for the sgs1 mgt1 strain (AID 161);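 also: 0% = growth of cultures given vehicle only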; conditions: S. cerevisiae sgs1 mgt1 strain, at 50.0 µM, stronger effect = higher value
Outline: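 This yeast growth screen uses a strain with defined DNA-repair lesions; compound-treated growth is compared with vehicle-treated growth.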

[4] = NCI Yeast Anticancer Drug Screen. Data for the cln2 rad14 strain (AID 165);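 also: 0% = growth equal to vehicle treated cultures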; conditions: S. cerevisiae cln2 rad14 strain, at 50.0 µM, stronger effect = higher value
Outline: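 Growth inhibition, relative to vehicle-treated controls, is the read-out. The test organism is a yeast strain with defined genetic alterations, cln2 rad14.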

[5] = NCI Yeast Anticancer Drug Screen. Data for the bub3 strain (AID 167); conditions: S. cerevisiae bub3 mutant strain, at 50.0 µM, stronger effect = higher value
Outline: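 Steps: expose the mutant yeast strain to compound; grow alongside vehicle-treated cultures; measure growth; express inhibition against the vehicle cultures.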

[6] = NCI Yeast Anticancer Drug Screen. Data for the mlh1 rad18 strain (AID 175); conditions: S. cerevisiae mlh1 rad18 strain growth inhibition; at 50.0 µM; stronger effect = higher value
Outline: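 Cells of a genetically altered yeast strain, deficient in DNA damage repair, were treated with compound. Their growth was then compared with that of vehicle-treated cultures to give inhibition.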

Measured: growth inhibition

CCC/C=C/C=C/C1CC(O)C(O)C(=O)C1CO (stereo not given)
inactive: [1] 5.25% | [2] -29.6% | [3] 17.1% | [4] 7.9% | [5] 1.9% | [6] -0.7%

OCC1NCCC(O)C1OC1OC(CO)C(O)C(O)C1O (stereo not given)
inactive: [1] 5.25% | [2] -22.1% | [3] -0.65% | [4] -2.75% | [5] -5.7% | [6] -18.6%

O=S1(=O)C(c2cccc(C(F)(F)F)c2)=C(O)c2cc3ccccc3nc21
inactive: [1] 47.9% | [2] 21% | [3] 49.2% | [4] 33.2% | [5] -4.6% | [6] 18.6%

CN(Cc1cnc2nc(N)nc(N)c2n1)c1ccc(C(=O)NC(CCC(=O)OC(C)(C)C)C(=O)O)cc1 (stereo not given)
inactive: [1] 13.7% | [2] 32.4% | [3] 4.5% | [4] -20.1% | [5] -2.55% | [6] -1.2%

Cc1ccncc1C#N
inactive: [1] 5% | [2] -2.25% | [3] -0.9% | [4] 6.55% | [5] 0.3% | [6] 3.95%

CSCCC(NC(C)=O)C(C)=O (stereo not given)
inactive: [1] 5.75% | [2] -9.35% | [3] -3.55% | [4] -21.3% | [5] -7.15% | [6] 7.9%

COc1ccc(/C=N\O[Si](C)(C)C(C)(C)C)cc1O[Si](C)(C)C(C)(C)C
inactive: [1] 31.9% | [2] 17.2% | [3] 21.9% | [4] 5.05% | [5] -3.25% | [6] 15.8%

CNC(=O)NCCCC(NC(C)=O)C(=O)NCc1ccccc1 (stereo not given)
inactive: [1] -19% | [2] -16.7% | [3] -16.2% | [4] 6.4% | [5] -12.5% | [6] 4.7%

COC(=O)C(=O)c1c2ccccc2n2ccc3c4ccccc4[nH]c3c12
inactive: [1] 25.9% | [2] 8.9% | [3] -5.75% | [4] 10.1% | [5] 9.6% | [6] 10.5%

O=C1C(O)=C(c2ccccc2)C(=O)N1c1ccccc1
inactive: [1] -25.2% | [2] -9.05% | [3] -11.7% | [4] -62.5% | [5] 6.65% | [6] 9.5%

Cc1cc(S(=O)(=O)Nc2n[nH]c(N)n2)c(SCC(=O)O)cc1Cl
inactive: [1] -2.5% | [2] -0.3% | [3] -27.6% | [4] 8.55% | [5] 1.85% | [6] 18.9%

Cc1c(C(=O)O)c2cc3ccccc3cc2c(=O)n1C
inactive: [1] -22.1% | [2] -34.6% | [3] -10.1% | [4] -40.6% | [5] -23.9% | [6] -35%

O=c1[nH]cc(C(F)(C(F)(F)F)C(F)(F)F)c(=O)[nH]1
inactive: [1] -21.9% | [2] -18.9% | [3] -24.6% | [4] -4.25% | [5] -25.3% | [6] -36.8%

c1cc2c3c(cccc3c1)-c1nc3c(ccc4ccccc43)nc1-2
inactive: [1] -0.15% | [2] 22.8% | [3] 19.6% | [4] 11.6% | [5] 10.4% | [6] 12.3%

CC(=O)Oc1ccc[nH]c1=O
inactive: [1] 5.25% | [2] -22.1% | [3] 0.9% | [4] 24.6% | [5] 14.3% | [6] 2.4%

Nc1[nH]c(=O)nc2nc(I)[nH]c12
inactive: [1] 5.05% | [2] 2.75% | [3] 22.7% | [4] -17.2% | [5] 22.9% | [6] 3.35%

OCCN(CCO)c1cc(/C=C/c2c3ccccc3cc3ccccc23)nc2ccccc12
active: [1] 94.2% | [2] 95.9% | [3] 96.1% | [4] 94.8% | [5] 96.5% | [6] 95.7%

Cc1nc2ccccc2nc1CC(=N)c1ccccc1
inactive: [1] 24.2% | [2] 15.8% | [3] -5.85% | [4] 5.1% | [5] 35.7% | [6] 17.8%

OCCNCc1ccc2c(c1)OCO2
inactive: [1] -4.1% | [2] 3.85% | [3] -9.5% | [4] -4.85% | [5] -5.25% | [6] 1.4%

COCCOC(=O)CCC(C)=O
inactive: [1] 20.8% | [2] 15.1% | [3] 6.45% | [4] 7.8% | [5] -4.95% | [6] 10.7%

CC(=O)Nc1c(C)ccc([N+](=O)[O-])c1C
inactive: [1] -3.2% | [2] -2.2% | [3] -9.7% | [4] 5.95% | [5] 2.7% | [6] 13.5%

C=C(CN(C)C)C(=O)c1ccc(C(=O)C(=C)CN(C)C)cc1
inactive: [1] -1.4% | [2] 6.85% | [3] 2.2% | [4] -2.15% | [5] 0.65% | [6] 6.4%

CN(C)S(=O)(=O)c1ccc(CCc2ccc(S(=O)(=O)N(C)C)cc2)cc1
inactive: [1] 13.6% | [2] 2.65% | [3] -12.7% | [4] 5.9% | [5] 6.35% | [6] 6.2%

C[N+](C)(C)Cc1ccc2ccccc2c1CC(O)(c1ccccc1)c1ccccc1
inactive: [1] 16.6% | [2] -0.6% | [3] 19.1% | [4] 4.85% | [5] 1.95% | [6] 9.8%

OC(CNC1CC2CCC1C2)COc1cccc2ccccc12 (stereo not given)
active: [3] 76.5% | [6] 82.4%
inactive: [1] 68.4% | [2] 42.9% | [4] 52.4% | [5] 51%

O=C(Nc1ccc(Br)cc1)Nc1ccc(Br)cc1
inactive: [1] -23.3% | [2] 8.15% | [3] 15.3% | [4] -36.4% | [5] 31.9% | [6] 6.25%

COc1cccc2c(C(=O)O)cc(-c3ccc(Cl)cc3)nc12
inactive: [1] 7.85% | [2] 0.75% | [3] 19.1% | [4] 15.2% | [5] 6.9% | [6] 15.9%

O=C(O)CSC1=NNC2(C(=O)N1)c1ccccc1-c1ccccc12
inactive: [1] 1.8% | [2] -2% | [3] 18.4% | [4] -2.1% | [5] -3.85% | [6] 24.1%

C=C1C(=O)O[C@H]2[C@H]1[C@H](OC(=O)/C(C)=C\C)CC(=C)[C@@H]1[C@H](O)[C@H]3O[C@@]3(C)[C@@]12O
inactive: [1] 3.85% | [2] -14.8% | [3] 21.2% | [4] 5.25% | [5] -5.95% | [6] -18%

CC(Cc1ccccc1)NC(=O)CCCN1C(=O)c2ccccc2C1=O (stereo not given)
inactive: [1] -2.55% | [2] 1% | [3] -10.7% | [4] -37.8% | [5] 6.4% | [6] -5.15%

c1ncncn1
inactive: [1] 7.5% | [2] 5.95% | [3] 10.1% | [4] 3.05% | [5] 5.25% | [6] -7.85%

CC1(O)C(O)C(O)C1(O)CO (stereo not given) (tested in a mixture with another compound)
inactive: [1] 6.55% | [2] -3.35% | [3] 9.9% | [4] -1.85% | [5] -2.4% | [6] -4.9%

O=C(OCC(Cl)(Cl)Cl)N1[C@@H]2C=C[C@@H](N1C(=O)OCC(Cl)(Cl)Cl)[C@@]13CCCCC21O3 (stereo not given in full)
inactive: [1] -55.7% | [2] 5.15% | [3] 0.45% | [4] 1.8% | [5] -4.95% | [6] 1.65%

CCOC(=O)/C(=C\c1ccc(N(C)C)cc1)S(=O)(=O)C(F)(F)C(F)(F)C(F)(F)C(F)(F)F
inactive: [1] 2% | [2] 9.6% | [3] 6.1% | [4] -9.7% | [5] 4.75% | [6] 15.2%

O=C1OC(C2Cc3cc4c(cc3C2=O)CCC4)c2ccccc21 (stereo not given)
inactive: [1] -33.1% | [2] -25.4% | [3] -7.75% | [4] -2.55% | [5] -18.9% | [6] -13.4%

CN(C)CC1CCCC(CN(C)C)C1OC(=O)c1ccccc1 (stereo not given)
inactive: [1] 23% | [2] -5.15% | [3] 9.25% | [4] -37.5% | [5] 14.4% | [6] 50.9%

O=S1(=O)C=CC(N/N=C/c2cc(Cl)cc(Cl)c2)=C1
inactive: [1] 37.7% | [2] 9.3% | [3] 20.5% | [4] -38.2% | [5] 26.9% | [6] 26.6%

COC1(C2COc3cc(OCc4ccccc4)ccc3C2=O)C=C2OCOC2=CC1=O (stereo not given)
inactive: [1] -16.6% | [2] -18% | [3] -6.6% | [4] -33% | [5] 9.45% | [6] -4.75%

CCOC(=O)N1CC2CCc3c(ccc4ccccc34)N2C1=O (stereo not given)
inactive: [1] -2.35% | [2] 10.5% | [3] -4.5% | [4] -3.6% | [5] 7.4% | [6] 14.2%

CC(C)OP(=O)(O)CCl
inactive: [1] -16.9% | [2] -12.6% | [3] -24.4% | [4] -11.4% | [5] -13.6% | [6] -26.3%
